Reference: PubChem BioAssay
Activity calls are given as the source filed them.

What was measured:
[1] = E. coli DRC41 culture turbidity changes, primary screen, E. coli filamentation inducer project, strain DRC41, OD650, 48 h (AID 1152);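 further: E. coli MC1000 strain DRC41 lacking acrAB efflux pump and sulA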; conditions: E. coli DRC41 (acrAB sulA), higher = more signal, called active from +8 up or from −8 down
[2] = small-molecule binders of probe aLefty1, primary screen, biochemical, small-molecule microarray, 635/667 nm fluorescence (AID 1153); conditions: higher = more signal;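 further: score merges spot fluorescence with signal-to-noise ratio from the scanned slide images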
[3] = PSAC antagonists in infected red cells, primary screen, cell-based, P. falciparum Indochina, OD700, 1 h (AID 1154); conditions: P. falciparum Indochina infected RBC osmotic lysis, higher = more signal, called active from +8 up or from −8 down
[4] = PSAC antagonists in infected red cells, primary screen, cell-based, P. falciparum Indochina, OD700, 2 h (AID 1155);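 further: lysis reports solute entry through the parasite surface anion channel PSAC; channel blockers reduce lysis of infected cells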; conditions: P. falciparum Indochina infected erythrocytes, osmotic lysis OD700; higher = more signal, called active from +8 up or from −8 down
[5] = osmotic lysis modulators in infected erythrocytes, primary screen, PSAC antagonist project, cell-based, P. falciparum Indochina, OD700, 3 h (AID 1156); conditions: higher = more signal, called active from +8 up or from −8 down
[6] = PSAC antagonists in infected red cells, primary screen, cell-based, P. falciparum Indochina, OD700, 18 h (AID 1157); conditions: P. falciparum Indochina infected erythrocytes, osmotic lysis OD700, 18 h; higher = more signal, called active from +8 up or from −8 down
[7] = modulators of S6 phosphorylation in cells, primary screen, cell-based, A549, cytoblot, luminescence, serum-stimulated (AID 1158); conditions: A549 phospho-S6 cytoblot, 5 h, higher = more signal;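 further: serum-stimulated A549 lung adenocarcinoma cells; signal is phosphorylated S6 detected by cytoblot immunostaining with HRP secondary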
[8] = biological target: NADPH oxidase 2 (Homo sapiens) (UniProt P04839); assay: NOX2-dependent H2O2 signal modulators, primary screen, NOX inhibitor project, cell-based, HEK293-NOX2, PMA-stimulated, Amplex Red fluorescence (AID 1159); conditions: 45 min, higher = more signal, called active from +8 up or from −8 down; further: test concentration not given here
[9] = biological target: NADPH oxidase 4 (Homo sapiens) (UniProt Q9NPH5); assay: NOX4-dependent H2O2 signal modulators, primary screen, NOX inhibitor project, cell-based, HEK293-NOX4, tetracycline-induced, Amplex Red fluorescence (AID 1160); conditions: 45 min, higher = more signal, called active from +8 up or from −8 down
[10] = biological target: NADPH oxidase 5 (Homo sapiens) (UniProt Q96PH1); assay: NOX5-dependent H2O2 signal modulators, primary screen, NOX inhibitor project, cell-based, HEK293-NOX5, Amplex Red fluorescence (AID 1161); conditions: HEK293-NOX5, ionomycin, 45 min, higher = more signal
Chain of NADPH oxidase 5 (Homo sapiens) (Q96PH1 whole entry, looked up): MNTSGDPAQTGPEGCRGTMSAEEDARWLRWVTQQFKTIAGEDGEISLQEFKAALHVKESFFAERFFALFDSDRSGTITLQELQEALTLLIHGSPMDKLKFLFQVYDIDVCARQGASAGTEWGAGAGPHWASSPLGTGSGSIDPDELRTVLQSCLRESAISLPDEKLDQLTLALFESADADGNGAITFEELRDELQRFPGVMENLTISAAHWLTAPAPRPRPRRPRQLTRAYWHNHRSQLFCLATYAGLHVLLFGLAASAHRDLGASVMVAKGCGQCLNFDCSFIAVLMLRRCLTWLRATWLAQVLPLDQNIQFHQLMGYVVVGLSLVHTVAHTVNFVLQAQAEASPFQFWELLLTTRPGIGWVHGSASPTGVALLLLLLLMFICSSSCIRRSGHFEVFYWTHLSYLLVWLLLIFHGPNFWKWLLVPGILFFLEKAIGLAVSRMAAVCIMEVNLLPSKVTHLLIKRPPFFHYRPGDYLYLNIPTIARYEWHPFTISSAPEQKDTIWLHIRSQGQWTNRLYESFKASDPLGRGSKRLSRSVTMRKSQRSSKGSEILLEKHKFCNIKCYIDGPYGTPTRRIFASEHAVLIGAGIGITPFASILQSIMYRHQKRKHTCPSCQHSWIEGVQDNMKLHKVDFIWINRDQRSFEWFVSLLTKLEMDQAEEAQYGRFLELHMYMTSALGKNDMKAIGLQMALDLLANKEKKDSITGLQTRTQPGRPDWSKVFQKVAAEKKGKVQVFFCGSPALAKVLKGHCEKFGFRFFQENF

Chain of NADPH oxidase 2 (Homo sapiens) (P04839 whole entry, looked up): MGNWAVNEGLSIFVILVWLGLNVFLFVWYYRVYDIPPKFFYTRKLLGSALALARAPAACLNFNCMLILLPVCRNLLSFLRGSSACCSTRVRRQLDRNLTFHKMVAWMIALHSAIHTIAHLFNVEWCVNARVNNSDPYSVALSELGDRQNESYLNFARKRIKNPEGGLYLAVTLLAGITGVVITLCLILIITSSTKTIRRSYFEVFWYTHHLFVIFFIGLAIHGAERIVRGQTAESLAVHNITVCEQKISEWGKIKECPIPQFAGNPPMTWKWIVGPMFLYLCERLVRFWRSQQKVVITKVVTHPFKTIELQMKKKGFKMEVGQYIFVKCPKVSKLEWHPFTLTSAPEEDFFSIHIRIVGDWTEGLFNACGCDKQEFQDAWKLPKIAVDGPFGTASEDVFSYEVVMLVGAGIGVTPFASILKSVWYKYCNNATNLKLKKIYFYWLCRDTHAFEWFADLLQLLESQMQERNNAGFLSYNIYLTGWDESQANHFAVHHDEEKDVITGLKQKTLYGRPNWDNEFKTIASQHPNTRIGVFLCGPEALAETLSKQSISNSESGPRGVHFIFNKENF
Chain of NADPH oxidase 4 (Homo sapiens) (Q9NPH5 whole entry, looked up): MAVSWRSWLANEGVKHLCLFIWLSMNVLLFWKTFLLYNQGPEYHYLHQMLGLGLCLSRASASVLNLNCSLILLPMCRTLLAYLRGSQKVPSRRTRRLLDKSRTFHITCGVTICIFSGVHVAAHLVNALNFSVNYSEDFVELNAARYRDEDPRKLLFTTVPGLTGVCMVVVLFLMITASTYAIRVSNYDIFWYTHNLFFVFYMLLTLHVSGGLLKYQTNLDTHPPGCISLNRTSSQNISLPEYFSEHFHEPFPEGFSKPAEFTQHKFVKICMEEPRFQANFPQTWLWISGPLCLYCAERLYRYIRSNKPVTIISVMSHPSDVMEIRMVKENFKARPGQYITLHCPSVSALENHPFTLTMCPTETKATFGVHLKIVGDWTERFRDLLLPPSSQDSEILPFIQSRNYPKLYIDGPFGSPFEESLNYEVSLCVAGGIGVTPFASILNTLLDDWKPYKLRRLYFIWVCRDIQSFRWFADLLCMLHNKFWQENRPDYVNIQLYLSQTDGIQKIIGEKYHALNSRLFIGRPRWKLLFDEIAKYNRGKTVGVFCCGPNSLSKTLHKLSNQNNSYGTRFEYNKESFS

| Compound | z-score [1] | composite z-score [2] | z-score [3] | z-score [4] | z-score [5] | z-score [6] | z-score [7] | z-score [8] | z-score [9] | z-score [10] |
| --- | --- | --- | --- | --- | --- | --- | --- | --- | --- | --- |
| [N-]=[N+]=NCc1ccccc1[C@@H]1OC(c2ccc(OCCCO)cc2)=N[C@]1(CCS(=O)(=O)c1ccccc1)C(=O)N1CCOCC1 | 1.79 (inactive) | 0.533 | 26.1 (active) | 12.5 (active) | 3.79 (inactive) | 0.45 (inactive) | 1.88 | 1.21 (inactive) | 1.18 (inactive) | 1.2 |
| CCOC(=O)C[C@H]1[C@H](OC(=O)c2ccc(-c3ccccc3)cc2)[C@@H](NC(=O)c2ccccc2)c2cc(OCCCO)ccc2N1C(=O)Cc1ccc(OC)cc1 | 0.118 (inactive) | -0.0601 | 1.93 (inactive) | 0.442 (inactive) | -0.113 (inactive) | 0.41 (inactive) | -0.0916 | 1.31 (inactive) | -0.847 (inactive) | 2.5 |
| COc1ccc(-c2cc3c(c(Cc4ccccc4)n2)[Si](C(C)C)(C(C)C)OC3)cn1 | -1.28 (inactive) | -0.0099 | 2.28 (inactive) | 0.139 (inactive) | -0.709 (inactive) | 0.408 (inactive) | 0.0758 | -1.62 (inactive) | -0.121 (inactive) | -2.02 |
| CN(C)CCCCNC(=O)[C@@H]1C[C@@H]2C(=O)N[C@@H](CCCCN)C(=O)N2[C@@H]1c1ccc(O)cc1 | 0.928 (inactive) | 0.129 | 1.93 (inactive) | 1.43 (inactive) | -0.079 (inactive) | 1.16 (inactive) | 0.297 | 1.42 (inactive) | 1.28 (inactive) | 0.81 |
| C=C(CCCC)/C(=C/C[C@H](OC(C)=O)c1ccccc1OCCO)c1cnc2ccccc2c1 | -0.413 (inactive) | -0.0054 | 17.5 (active) | 2.17 (inactive) | 1.32 (inactive) | 0.996 (inactive) | -0.0149 | -1.41 (inactive) | -0.361 (inactive) | -1.62 |
| CC(c1ccccc1)C(O)C1C=CC2C(=O)N(C)C(=O)C2N1NC(=O)OC(C)(C)C (stereo not given) | -0.288 (inactive) | 0.839 | 0.667 (inactive) | 0.871 (inactive) | -0.344 (inactive) | 0.508 (inactive) | -0.683 | -0.326 (inactive) | -0.289 (inactive) | -1.2 |
| COCCOC(=O)N1C(=O)[C@@]2(c3cc(C#CC4=CCCCC4)ccc31)[C@H](C(N)=O)[C@H]1C(=O)O[C@H](c3ccccc3)[C@H](c3ccccc3)N1[C@@H]2c1ccc(O)cc1 | 1.04 (inactive) | 0.148 | 1.19 (inactive) | -0.933 (inactive) | 0.161 (inactive) | -1.13 (inactive) | 2.41 | 1.11 (inactive) | 0.563 (inactive) | 2.76 |
| C=CCC(OC(C)=O)[C@@H]1[C@@H](N(Cc2cc3ccccc3o2)C(=O)Cc2ccc(OC)cc2)c2cc(OCCCO)ccc2N1C(=O)c1ccc2ccccc2c1 (stereo not given in full) | -0.829 (inactive) | -0.0252 | 2.31 (inactive) | -0.0382 (inactive) | 1.17 (inactive) | -0.0343 (inactive) | 0.559 | -1.16 (inactive) | -1.26 (inactive) | 1.14 |
| C=C(/C(=C/C[C@H](OC(C)=O)c1ccc(OCCO)cc1)c1cc(C(=O)OC)ccc1OC)C(C)C | 0.759 (inactive) | 0.0844 | 19.2 (active) | 4.38 (inactive) | 3.26 (inactive) | 1.36 (inactive) | 0.31 | 0.864 (inactive) | 0.217 (inactive) | -1.42 |
| C=CC[C@]1(C(N)=O)N=C(c2ccc(OCCCO)cc2)O[C@H]1c1ccccc1 | -0.0378 (inactive) | -0.0057 | 6.38 (inactive) | 1.44 (inactive) | 0.99 (inactive) | 0.765 (inactive) | -0.039 | 0.737 (inactive) | 0.676 (inactive) | 0.145 |
| CC(c1ccccc1)C(O)C1C=CC2C(=O)N(c3ccccc3)C(=O)C2N1Nc1ccccc1 (stereo not given) | -1.08 (inactive) | 1.05 | 4.6 (inactive) | 0.386 (inactive) | 2.47 (inactive) | -1.35 (inactive) | 1.95 | -3.18 (inactive) | -4.79 (inactive) | -5.54 |
| CC(C)C(=C=CC[C@H](O)c1ccc(CO)o1)CCO | -0.543 (inactive) | 0.0494 | 1.77 (inactive) | 0.408 (inactive) | 0.186 (inactive) | -0.012 (inactive) | -0.516 | 0.228 (inactive) | -0.345 (inactive) | -0.21 |
| COCCCNC(=O)[C@@H]1c2ccccc2C(=O)N(Cc2ccccc2OC)[C@H]1c1ccc(CO)cc1 | 0.876 (inactive) | 0.278 | 1.54 (inactive) | -0.0902 (inactive) | 0.591 (inactive) | -0.631 (inactive) | 2.45 | -1.79 (inactive) | -3.52 (inactive) | -5.09 |
| COCCOC(=O)N1C(=O)[C@@]2(c3ccccc31)[C@H](C(N)=O)[C@H]1C(=O)O[C@H](c3ccccc3)[C@H](c3ccccc3)N1[C@@H]2c1ccc(O)cc1 | 0.912 (inactive) | -0.649 | 0.658 (inactive) | -1.28 (inactive) | -0.142 (inactive) | -2.25 (inactive) | 2.74 | -0.339 (inactive) | -0.637 (inactive) | -0.534 |
| O=C1C[C@@](C(=O)NCc2ccccc2)(c2ccc([N+](=O)[O-])cc2)[C@@H](c2ccc(CO)cc2)N1CC12CC3CC(CC(C3)C1)C2 | 0.874 (inactive) | -0.287 | 5.33 (inactive) | 0.786 (inactive) | 3.76 (inactive) | 0.674 (inactive) | -0.0355 | 0.208 (inactive) | -0.821 (inactive) | 1.1 |
| O=C1NC(=O)C2C1C=CC(C(O)C=Cc1ccc([N+](=O)[O-])cc1)N2Nc1ccc(Cl)cc1Cl (stereo not given) | -2.11 (inactive) | 0.501 | 10.1 (active) | 2.46 (inactive) | 2.09 (inactive) | 1.66 (inactive) | -1 | -0.82 (inactive) | -6 (inactive) | -1.45 |
| CCOC(=O)C[C@H]1[C@H](OC(=O)c2cc3ccccc3oc2=O)[C@@H](NC(=O)CC(C)C)c2cc(OCCCO)ccc2N1C(=O)c1ccccc1 | 2.61 (inactive) | -0.0601 | 0.522 (inactive) | -1.18 (inactive) | 0.71 (inactive) | -2.17 (inactive) | 1.96 | -0.403 (inactive) | 0.0665 (inactive) | 0.622 |
| CCCNC(=O)[C@@H]1c2ccccc2C(=O)N(Cc2ccccc2OC)[C@H]1c1ccc(CO)cc1 | 0.0817 (inactive) | -0.0011 | 2.32 (inactive) | 0.117 (inactive) | 0.297 (inactive) | 0.0117 (inactive) | -0.439 | 0.802 (inactive) | 0.998 (inactive) | 0.686 |
| CCN(CC)c1ccc(N2CC=CC34O[C@@H]5/C=C\CCC(C)OC(=O)C5[C@H]3C(=O)N(CCCCCO)[C@@H]4C2=O)cc1 (stereo not given in full) | -0.0949 (inactive) | -0.147 | -0.062 (inactive) | -0.928 (inactive) | -0.356 (inactive) | -0.427 (inactive) | 0.414 | -0.0453 (inactive) | -0.419 (inactive) | 0.779 |
| CC(=O)n1cc(C(O)C2C=CC3C(=O)NC(=O)C3N2Nc2ccccn2)c2ccccc21 (stereo not given) | -0.734 (inactive) | -0.101 | 0.625 (inactive) | 0.827 (inactive) | -0.313 (inactive) | 0.679 (inactive) | -0.612 | -1.68 (inactive) | -2.41 (inactive) | -1.58 |
| CCCC[C@H]1C[C@@H]1[C@@H]1N(P(=O)(c2ccccc2)c2ccccc2)C[C@@](O)(c2ccccc2)CC12CC2 | -1.84 (inactive) | 0.404 | 2.07 (inactive) | 1.07 (inactive) | 0.425 (inactive) | 1.55 (inactive) | -0.443 | -0.476 (inactive) | -0.925 (inactive) | -2.1 |
| C=CC[C@@]1(C(=O)N2CCCCC2)N=C(c2ccc(OCCCO)cc2)O[C@@H]1c1ccccc1CN=[N+]=[N-] | 0.279 (inactive) | 0.393 | 26 (active) | 16 (active) | 2.79 (inactive) | 1.04 (inactive) | 1.32 | -0.935 (inactive) | 1.43 (inactive) | 1.05 |
| O=C1OCCC=C[C@H]2OC34C=CCN(Cn5nnc6ccccc65)C(=O)[C@H]3N(CCO)C(=O)[C@@H]4C12 (stereo not given in full) | 1.41 (inactive) | -0.147 | 1.03 (inactive) | 0.793 (inactive) | 1.08 (inactive) | 0.601 (inactive) | -0.18 | 1.55 (inactive) | 1.22 (inactive) | 1.73 |
| COC(=O)c1c2oc(c1C(=O)OC)C(=O)N[C@@H](C(C)C)Cn1cc(nn1)C1(CCCCC1)NC(=O)N[C@H](CO)CC2 | 2.15 (inactive) | -0.146 | 1.1 (inactive) | 0.782 (inactive) | 0.144 (inactive) | 0.36 (inactive) | 0.223 | 0.644 (inactive) | 0.758 (inactive) | -0.124 |
| CCOC(=O)C[C@H]1[C@H](OC(=O)c2ccc(C(=O)c3ccccc3)cc2)[C@@H](NC(=O)c2ccccc2)c2cc(OCCCO)ccc2N1C(=O)c1ccccc1 | -0.402 (inactive) | 0.228 | 2.54 (inactive) | 0.218 (inactive) | 0.0495 (inactive) | 0.357 (inactive) | -0.294 | -0.613 (inactive) | 0.646 (inactive) | 0.0914 |
| COC(=O)c1c(CC[C@@H](CO)NC(=O)N[C@@H](Cc2ccccc2)Cn2cc(-c3ccccn3)nn2)oc(C(=O)N2CCOCC2)c1C(=O)OC | -0.55 (inactive) | 0.149 | 0.179 (inactive) | 0.571 (inactive) | 0.521 (inactive) | 0.729 (inactive) | 0.291 | -1.76 (inactive) | -0.4 (inactive) | -1.88 |
